Source: the supplement of paper PMC10849652
Targets with a hit are over-represented here; the source holds about 8,800 in all. About 0.5% of all pairs of compound and target were hits.

Columns and labels:
Experiment in all cases: log2 fold change, soluble protein after heating vs DMSO (PISA); higher = thermal stabilisation; K562 lysate, 10 uM; active = over 0.2 and 3.5 SD of the protein, either way, in both replicates (recomputed)
nilotinib = compound: Cc1cn(-c2cc(NC(=O)c3ccc(C)c(Nc4nccc(-c5cccnc5)n4)c3)cc(C(F)(F)F)c2)cn1 [nilotinib]
Summary of the method: (§1)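 Pellets of K562 cells were dounce-homogenised in PBS pH 7.4 with 1 mM MgCl2, and the crude extract was held at 1 mg/mL protein for a 30 min treatment with 10 μM compound. Aliquots were heated for 3 min over 48°C-58°C and pooled before NP-40 was added to 0.5% at 4°C. The supernatant from 21,000xg for 90 min was quantified by TMTpro 16plex LC-MS/MS with channel sums equalised. Values are reported from duplicates as log-two fold change in thermal stability relative to solvent controls.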

[1] = compound: Cc1nc(Nc2n[nH]c3c2CN(C(=O)N[C@H](CN(C)C)c2ccccc2)C3(C)C)c2sccc2n1
Summary of the method: as §1

dasatinib = compound: Cc1nc(Nc2ncc(C(=O)Nc3c(C)cccc3Cl)s2)cc(N2CCN(CCO)CC2)n1 [dasatinib]
Summary of the method: as §1

[2] = compound: Cc1ncc(-c2ccnc(Nc3ccc(S(C)(=O)=O)cc3)n2)n1C(C)C
Summary of the method: as §1

[3] = compound: Cn1cc(-c2ccc3c(c2)CCN3C(=O)Cc2cccc(C(F)(F)F)c2)c2c(N)ncnc21
Summary of the method: as §1

quisinostat = compound: Cn1cc(CNCC2CCN(c3ncc(C(=O)NO)cn3)CC2)c2ccccc21 [quisinostat]
Summary of the method: as §1

tipifarnib = compound: Cn1cncc1[C@@](N)(c1ccc(Cl)cc1)c1ccc2c(c1)c(-c1cccc(Cl)c1)cc(=O)n2C [tipifarnib]
Summary of the method: as §1

[4] = compound: NC(=O)Nc1cc(-c2cccc(F)c2)sc1C(=O)N[C@H]1CCCNC1
Summary of the method: as §1

[5] = compound: NC(=O)c1cnc(N[C@@H]2CCCC[C@@H]2N)nc1Nc1cccc(-n2nccn2)c1
Summary of the method: as §1

[6] = compound: NC1(c2ccc(-c3nc4ccn5c(=O)[nH]nc5c4cc3-c3ccccc3)cc2)CCC1
Summary of the method: as §1

[7] = compound: NCC(=O)Nc1ccc(-n2nc(C(F)(F)F)cc2-c2ccc3c(ccc4ccccc43)c2)cc1
Summary of the method: as §1

vorinostat = compound: O=C(CCCCCCC(=O)Nc1ccccc1)NO [vorinostat]
Summary of the method: as §1

silmitasertib = compound: O=C(O)c1ccc2c(c1)nc(Nc1cccc(Cl)c1)c1ccncc12 [silmitasertib]
Summary of the method: as §1

[8] = compound: O=C1NC(=O)C(c2cnc3ccccn23)=C1c1cn2c3c(cc(F)cc13)CN(C(=O)N1CCCCC1)CC2
Summary of the method: as §1

entospletinib = compound: c1cn2cc(-c3ccc4cn[nH]c4c3)nc(Nc3ccc(N4CCOCC4)cc3)c2n1 [entospletinib]
Summary of the method: as §1

Measured: log2 fold change

CHD3 isoform 3 (UniProt Q12873)
active: vorinostat -0.316
inactive: nilotinib 0.036 | [1] -0.004 | dasatinib -0.033 | [2] -0.047 | [3] 0.032 | quisinostat 0.005 | tipifarnib 0.014 | [4] 0.029 | [5] -0.002 | [6] 0.008 | [7] 0.022 | silmitasertib 0.032 | [8] -0.004 | entospletinib 0.002

CHCHD1 (UniProt Q96BP2)
inactive: nilotinib -0.09 | [1] -0.023 | dasatinib 0.084 | [2] -0.043 | [3] -0.097 | quisinostat -0.174 | tipifarnib -0.03 | [4] 0 | [5] -0.023 | [6] -0.019 | [7] 0.131 | vorinostat 0.055 | silmitasertib -0.039 | [8] -0.014 | entospletinib -0.081

CAMKK2 (UniProt Q96RR4)
inactive: nilotinib -0.038 | [1] 0.176 | dasatinib 0.031 | [2] 0.028 | [3] 0.023 | quisinostat -0.01 | tipifarnib -0.037 | [4] 0.1 | [5] -0.046 | [6] 0 | [7] 0.081 | silmitasertib 0.074 | [8] -0.02 | entospletinib 0.039
active: vorinostat -0.325

CAMK1 (UniProt Q14012)
inactive: nilotinib -0.086 | [1] 0.04 | dasatinib 0.021 | [2] 0.064 | [3] 0.008 | quisinostat -0.12 | tipifarnib -0.071 | [4] 0.194 | [5] 0.018 | [6] -0.023 | [7] -0.13 | vorinostat 0.027 | silmitasertib -0.059 | [8] 0.062 | entospletinib 0.115

BAHCC1 (UniProt Q9P281)
inactive: nilotinib -0.191 | [1] 0.019 | dasatinib -0.144 | [2] -0.141 | [3] -0.039 | quisinostat -0.328 | tipifarnib 0.031 | [4] -0.053 | [5] 0.021 | [6] 0.07 | [7] 0.009 | vorinostat -0.082 | silmitasertib -0.086 | [8] -0.158 | entospletinib -0.069

BORCS5 (UniProt Q969J3)
inactive: nilotinib 0.064 | [1] -0.021 | dasatinib -0.025 | [2] 0.082 | [3] -0.003 | quisinostat -0.017 | tipifarnib -0.061 | [4] -0.017 | [5] -0.029 | [6] -0.009 | [7] -0.061 | vorinostat 0.136 | silmitasertib 0.008 | [8] 0.026 | entospletinib -0.115

C18orf32 (UniProt Q8TCD1)
Sequence of UniProt Q8TCD1 (Q8TCD1 whole entry, looked up): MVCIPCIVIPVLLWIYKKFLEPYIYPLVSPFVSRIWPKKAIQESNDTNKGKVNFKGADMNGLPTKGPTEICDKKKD
inactive: nilotinib 0.058 | [1] -0.078 | dasatinib -0.026 | [2] 0.072 | [3] 0.167 | quisinostat 0.027 | tipifarnib 0.093 | [4] -0.11 | [5] -0.084 | [6] 0.062 | [7] 0.004 | silmitasertib -0.021 | [8] 0.017 | entospletinib -0.071
active: vorinostat -0.486

CANX isoform 2 (UniProt P27824)
Sequence of UniProt P27824 (P27824 whole entry, looked up): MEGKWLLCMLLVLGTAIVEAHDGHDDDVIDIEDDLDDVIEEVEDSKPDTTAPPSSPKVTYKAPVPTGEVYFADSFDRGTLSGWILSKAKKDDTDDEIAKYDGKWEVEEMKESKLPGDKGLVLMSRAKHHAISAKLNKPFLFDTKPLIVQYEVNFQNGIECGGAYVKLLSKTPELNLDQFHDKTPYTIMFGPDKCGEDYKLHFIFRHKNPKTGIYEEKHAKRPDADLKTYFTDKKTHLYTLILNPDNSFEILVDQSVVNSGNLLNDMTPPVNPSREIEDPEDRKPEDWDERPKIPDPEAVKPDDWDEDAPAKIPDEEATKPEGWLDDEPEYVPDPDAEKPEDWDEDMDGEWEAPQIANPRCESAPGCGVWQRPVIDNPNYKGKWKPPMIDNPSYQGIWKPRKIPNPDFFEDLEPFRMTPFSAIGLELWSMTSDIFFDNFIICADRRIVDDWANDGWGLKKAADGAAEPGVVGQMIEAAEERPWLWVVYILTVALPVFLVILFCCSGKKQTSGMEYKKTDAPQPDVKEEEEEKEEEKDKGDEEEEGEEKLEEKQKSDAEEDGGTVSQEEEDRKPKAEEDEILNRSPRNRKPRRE
inactive: nilotinib -0.006 | [1] 0.008 | dasatinib 0.012 | [2] -0.02 | [3] -0.02 | quisinostat -0.029 | tipifarnib -0.064 | [4] -0.011 | [5] -0.004 | [6] -0.011 | [7] 0.018 | vorinostat 0.131 | silmitasertib -0.004 | [8] -0.015 | entospletinib -0.004

CCNB1 (UniProt P14635)
inactive: nilotinib -0.04 | [1] 0.037 | dasatinib -0.016 | [3] -0.021 | quisinostat 0.035 | tipifarnib -0.005 | [4] 0.005 | [5] 0.165 | [6] 0.006 | [7] 0.05 | vorinostat -0.008 | silmitasertib -0.013 | [8] -0.02 | entospletinib -0.009
active: [2] 0.369

CASC4 (UniProt Q6P4E1)
inactive: nilotinib -0.072 | [1] -0.006 | dasatinib 0.037 | [2] 0.053 | [3] 0.029 | quisinostat 0.021 | tipifarnib -0.033 | [4] -0.024 | [5] 0.035 | [6] -0.011 | [7] -0.034 | vorinostat 0.02 | silmitasertib 0.019 | [8] 0.025 | entospletinib -0.029

BRD2 isoform 2 (UniProt P25440)
Sequence of UniProt P25440 (P25440 whole entry, looked up): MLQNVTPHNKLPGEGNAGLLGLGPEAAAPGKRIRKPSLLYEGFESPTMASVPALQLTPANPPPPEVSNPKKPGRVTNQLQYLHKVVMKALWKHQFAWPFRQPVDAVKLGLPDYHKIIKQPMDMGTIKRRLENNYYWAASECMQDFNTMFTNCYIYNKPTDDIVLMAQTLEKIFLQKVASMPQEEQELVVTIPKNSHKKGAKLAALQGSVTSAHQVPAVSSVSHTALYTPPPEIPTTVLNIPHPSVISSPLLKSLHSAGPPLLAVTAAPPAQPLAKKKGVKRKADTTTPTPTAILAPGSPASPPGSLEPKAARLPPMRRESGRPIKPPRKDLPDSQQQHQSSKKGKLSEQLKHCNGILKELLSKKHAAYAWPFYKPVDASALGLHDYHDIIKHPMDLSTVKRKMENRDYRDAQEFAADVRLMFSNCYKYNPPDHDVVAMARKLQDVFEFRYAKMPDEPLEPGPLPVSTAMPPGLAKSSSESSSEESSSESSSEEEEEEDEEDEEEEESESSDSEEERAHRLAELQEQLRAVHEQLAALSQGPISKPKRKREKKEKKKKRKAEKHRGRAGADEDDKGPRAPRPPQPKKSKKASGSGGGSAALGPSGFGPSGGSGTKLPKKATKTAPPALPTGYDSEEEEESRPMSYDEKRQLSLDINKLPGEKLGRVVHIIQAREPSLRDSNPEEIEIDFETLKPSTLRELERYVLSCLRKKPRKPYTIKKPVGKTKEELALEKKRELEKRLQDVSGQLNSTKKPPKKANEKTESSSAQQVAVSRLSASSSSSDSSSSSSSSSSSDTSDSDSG
inactive: nilotinib 0.012 | [1] 0.15 | dasatinib 0.011 | [2] -0.024 | [3] -0.048 | quisinostat -0.028 | tipifarnib -0.035 | [4] 0.028 | [5] -0.161 | [6] -0.064 | [7] 0.048 | vorinostat 0.107 | silmitasertib 0.074 | [8] 0.051 | entospletinib 0.021

BMS1 (UniProt Q14692)
inactive: nilotinib 0.024 | [1] 0.024 | dasatinib -0.02 | [2] -0.045 | [3] -0.01 | quisinostat -0.097 | tipifarnib 0 | [4] 0.006 | [5] 0.015 | [6] -0.019 | [7] 0.024 | vorinostat -0.037 | silmitasertib 0.04 | [8] 0.033 | entospletinib 0.045

ATG7 (UniProt O95352)
Sequence of UniProt O95352 (O95352 whole entry, looked up): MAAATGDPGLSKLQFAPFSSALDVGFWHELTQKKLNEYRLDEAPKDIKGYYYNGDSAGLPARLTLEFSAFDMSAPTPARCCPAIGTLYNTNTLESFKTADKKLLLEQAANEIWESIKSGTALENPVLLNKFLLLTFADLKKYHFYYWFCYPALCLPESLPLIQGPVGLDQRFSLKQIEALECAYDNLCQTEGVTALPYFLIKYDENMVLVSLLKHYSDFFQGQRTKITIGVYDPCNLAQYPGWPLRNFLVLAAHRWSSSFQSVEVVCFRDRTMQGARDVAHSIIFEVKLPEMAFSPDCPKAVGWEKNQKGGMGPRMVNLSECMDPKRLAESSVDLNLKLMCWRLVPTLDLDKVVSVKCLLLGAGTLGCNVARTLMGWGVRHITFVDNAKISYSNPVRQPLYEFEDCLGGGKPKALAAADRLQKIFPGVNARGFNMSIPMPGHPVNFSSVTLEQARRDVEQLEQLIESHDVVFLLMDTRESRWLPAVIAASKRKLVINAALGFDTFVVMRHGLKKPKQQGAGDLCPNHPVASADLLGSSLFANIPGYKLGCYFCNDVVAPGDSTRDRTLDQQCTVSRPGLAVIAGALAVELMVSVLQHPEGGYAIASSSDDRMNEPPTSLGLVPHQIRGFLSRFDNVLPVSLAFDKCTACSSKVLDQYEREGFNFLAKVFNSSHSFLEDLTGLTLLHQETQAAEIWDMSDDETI
inactive: nilotinib 0.02 | [1] -0.03 | dasatinib -0.026 | [2] -0.032 | [3] 0.037 | quisinostat -0.039 | tipifarnib 0.03 | [4] 0.058 | [5] 0.01 | [6] -0.02 | [7] 0.008 | silmitasertib 0.005 | [8] -0.005 | entospletinib 0.001
active: vorinostat -0.47

CCDC186 (UniProt Q7Z3E2)
Sequence of UniProt Q7Z3E2 (Q7Z3E2 whole entry, looked up): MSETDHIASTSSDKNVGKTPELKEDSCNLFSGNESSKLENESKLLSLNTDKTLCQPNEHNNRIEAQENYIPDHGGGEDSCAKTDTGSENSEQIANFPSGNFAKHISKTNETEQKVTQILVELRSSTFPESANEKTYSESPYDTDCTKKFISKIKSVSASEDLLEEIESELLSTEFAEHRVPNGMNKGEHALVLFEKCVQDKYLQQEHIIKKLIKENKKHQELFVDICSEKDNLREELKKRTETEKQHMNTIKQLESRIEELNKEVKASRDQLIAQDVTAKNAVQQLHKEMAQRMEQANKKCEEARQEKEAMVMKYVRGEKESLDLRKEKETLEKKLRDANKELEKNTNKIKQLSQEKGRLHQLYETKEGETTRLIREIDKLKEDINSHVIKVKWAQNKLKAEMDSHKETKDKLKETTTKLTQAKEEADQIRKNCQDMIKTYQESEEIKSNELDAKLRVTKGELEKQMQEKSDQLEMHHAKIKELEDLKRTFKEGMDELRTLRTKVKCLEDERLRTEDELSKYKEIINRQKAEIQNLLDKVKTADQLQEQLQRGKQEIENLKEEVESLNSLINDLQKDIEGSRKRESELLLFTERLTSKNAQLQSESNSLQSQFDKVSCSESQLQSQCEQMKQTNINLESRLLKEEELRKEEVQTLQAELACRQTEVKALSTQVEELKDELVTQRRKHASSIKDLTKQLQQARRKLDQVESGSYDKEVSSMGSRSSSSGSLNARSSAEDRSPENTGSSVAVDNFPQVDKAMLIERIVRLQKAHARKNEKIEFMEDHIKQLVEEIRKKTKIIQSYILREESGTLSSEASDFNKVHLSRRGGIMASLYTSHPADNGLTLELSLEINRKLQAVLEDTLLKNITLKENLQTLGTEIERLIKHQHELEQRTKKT
inactive: nilotinib -0.046 | [1] -0.056 | dasatinib -0.014 | [2] 0.03 | [3] 0.043 | quisinostat -0.03 | tipifarnib -0.01 | [4] 0.033 | [5] -0.017 | [6] 0.001 | [7] 0.052 | vorinostat 0.005 | silmitasertib 0.057 | [8] 0.012 | entospletinib -0.01

CDKN2AIP (UniProt Q9NXV6)
Sequence of UniProt Q9NXV6 (Q9NXV6 whole entry, looked up): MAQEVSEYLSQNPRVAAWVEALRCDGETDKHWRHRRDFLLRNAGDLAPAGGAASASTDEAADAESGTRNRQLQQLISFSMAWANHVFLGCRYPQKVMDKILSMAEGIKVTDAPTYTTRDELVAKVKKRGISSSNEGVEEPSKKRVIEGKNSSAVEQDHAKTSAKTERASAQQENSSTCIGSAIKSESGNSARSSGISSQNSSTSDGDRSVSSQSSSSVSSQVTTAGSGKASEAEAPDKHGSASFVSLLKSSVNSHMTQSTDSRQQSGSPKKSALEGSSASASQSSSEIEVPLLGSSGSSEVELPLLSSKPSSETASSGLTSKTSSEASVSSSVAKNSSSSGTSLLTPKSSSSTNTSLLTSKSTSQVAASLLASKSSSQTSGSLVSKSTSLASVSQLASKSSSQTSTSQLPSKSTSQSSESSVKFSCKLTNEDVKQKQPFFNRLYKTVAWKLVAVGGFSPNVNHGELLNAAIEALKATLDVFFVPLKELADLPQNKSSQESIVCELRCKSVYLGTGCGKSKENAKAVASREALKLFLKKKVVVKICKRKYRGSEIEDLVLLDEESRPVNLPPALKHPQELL
inactive: nilotinib 0.002 | [1] -0.023 | dasatinib -0.004 | [2] -0.008 | [3] -0.014 | quisinostat -0.031 | tipifarnib 0.005 | [4] 0.008 | [5] -0.01 | [6] 0.001 | [7] -0.005 | vorinostat 0.072 | silmitasertib -0.037 | [8] -0.022 | entospletinib 0.013

BCKDHB (UniProt P21953)
active: vorinostat -0.275
inactive: nilotinib 0.068 | [1] 0.007 | dasatinib 0.062 | [2] 0.084 | [3] 0.039 | quisinostat 0.031 | tipifarnib -0.069 | [4] -0.005 | [5] 0.007 | [6] -0.039 | [7] 0.055 | silmitasertib 0.076 | [8] 0.072 | entospletinib -0.123

CARHSP1 (UniProt Q9Y2V2)
inactive: nilotinib 0.037 | [1] -0.037 | dasatinib 0.017 | [2] -0.004 | [3] -0.04 | quisinostat -0.006 | tipifarnib 0.035 | [4] -0.034 | [5] -0.026 | [6] -0.001 | [7] 0.045 | vorinostat 0.052 | silmitasertib -0.006 | [8] 0.056 | entospletinib -0.049

ATE1 isoform 2 (UniProt O95260)
Sequence of UniProt O95260 (O95260 whole entry, looked up): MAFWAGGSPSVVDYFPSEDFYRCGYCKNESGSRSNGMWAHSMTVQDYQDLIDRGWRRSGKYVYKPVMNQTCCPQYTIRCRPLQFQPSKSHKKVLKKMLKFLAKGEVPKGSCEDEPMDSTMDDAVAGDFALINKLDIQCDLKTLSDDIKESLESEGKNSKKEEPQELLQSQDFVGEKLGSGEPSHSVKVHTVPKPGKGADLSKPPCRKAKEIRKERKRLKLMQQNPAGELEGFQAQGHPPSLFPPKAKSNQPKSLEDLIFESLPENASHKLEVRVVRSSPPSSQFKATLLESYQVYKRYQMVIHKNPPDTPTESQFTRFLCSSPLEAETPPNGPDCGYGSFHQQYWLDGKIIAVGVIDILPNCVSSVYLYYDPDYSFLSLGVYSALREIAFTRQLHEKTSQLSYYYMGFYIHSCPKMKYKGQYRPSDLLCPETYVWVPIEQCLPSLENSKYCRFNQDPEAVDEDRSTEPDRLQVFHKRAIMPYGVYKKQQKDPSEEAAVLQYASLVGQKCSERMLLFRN
inactive: nilotinib -0.099 | [1] -0.006 | dasatinib 0.069 | [2] -0.032 | [3] 0.017 | quisinostat -0.014 | tipifarnib 0.025 | [4] 0.034 | [5] -0.002 | [6] 0.014 | [7] -0.068 | silmitasertib 0.041 | [8] -0.01 | entospletinib -0.008
active: vorinostat -0.444

CALB2 (UniProt P22676)
inactive: nilotinib 0.098 | [1] -0.085 | dasatinib -0.037 | [2] 0.056 | [3] 0.016 | quisinostat 0.091 | tipifarnib -0.079 | [4] -0.006 | [5] -0.004 | [6] 0.046 | [7] 0.067 | vorinostat 0.156 | silmitasertib 0.017 | [8] 0.063 | entospletinib 0.019

ATP6V0A2 (UniProt Q9Y487)
Sequence of UniProt Q9Y487 (Q9Y487 whole entry, looked up): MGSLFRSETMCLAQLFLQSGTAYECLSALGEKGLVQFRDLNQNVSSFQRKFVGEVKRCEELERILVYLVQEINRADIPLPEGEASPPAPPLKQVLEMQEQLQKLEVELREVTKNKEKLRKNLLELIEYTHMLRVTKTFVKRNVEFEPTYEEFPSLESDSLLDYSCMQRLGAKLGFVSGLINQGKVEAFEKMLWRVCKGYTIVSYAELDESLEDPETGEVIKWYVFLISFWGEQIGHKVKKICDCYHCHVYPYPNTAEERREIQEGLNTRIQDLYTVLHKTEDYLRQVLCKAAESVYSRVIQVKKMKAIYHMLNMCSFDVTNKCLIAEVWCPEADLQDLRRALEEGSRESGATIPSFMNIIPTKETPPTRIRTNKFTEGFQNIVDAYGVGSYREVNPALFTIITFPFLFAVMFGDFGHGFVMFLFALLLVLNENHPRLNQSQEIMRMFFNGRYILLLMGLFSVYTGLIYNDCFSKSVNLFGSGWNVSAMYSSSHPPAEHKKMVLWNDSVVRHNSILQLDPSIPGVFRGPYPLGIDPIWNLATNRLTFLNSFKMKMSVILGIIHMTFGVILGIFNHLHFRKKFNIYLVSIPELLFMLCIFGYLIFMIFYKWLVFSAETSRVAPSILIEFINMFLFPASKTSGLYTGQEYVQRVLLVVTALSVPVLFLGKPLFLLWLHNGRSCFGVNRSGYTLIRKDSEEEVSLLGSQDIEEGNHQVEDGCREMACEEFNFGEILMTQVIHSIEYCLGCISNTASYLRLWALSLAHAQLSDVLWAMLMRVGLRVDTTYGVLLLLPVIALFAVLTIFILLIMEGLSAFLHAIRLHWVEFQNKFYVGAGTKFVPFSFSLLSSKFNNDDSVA
inactive: nilotinib 0.034 | [1] -0.008 | dasatinib -0.028 | [2] 0.027 | [3] 0.003 | quisinostat -0.065 | tipifarnib -0.033 | [4] -0.011 | [5] 0.001 | [6] -0.001 | [7] -0.033 | vorinostat 0.127 | silmitasertib -0.016 | [8] -0.021 | entospletinib 0.012

CAD (UniProt P27708)
inactive: nilotinib 0.004 | [1] 0.013 | dasatinib -0.094 | [2] -0.001 | [3] 0.038 | quisinostat -0.02 | tipifarnib -0.005 | [4] 0.023 | [5] -0.006 | [6] 0.004 | [7] 0.012 | vorinostat -0.067 | silmitasertib 0.026 | [8] 0.008 | entospletinib 0
